Consider 57 compounds from PubChem BioAssay AID2235 (The Scripps Research Institute Molecular Screening Center, 2010).

For orientation: inhibition means the relative decrease from the control value, in per cent.

The campaign covered roughly 320,000 compounds. About 2,800 (0.88%) were called active.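 The calls were made as follows: active = inhibition above the mean inhibition of all tested compounds plus 3 SD, computed separately for each screening campaign (cut at about 15% in these data); inactive = the rest.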 The sample as a whole holds a higher share of actives than the screen did.

The target in the assay is Serine/threonine-protein phosphatase PP1-alpha catalytic subunit (Homo sapiens) (UniProt P62136). Description: PP1-alpha phosphatase inhibitors, primary screen, counter-screen for PP5 inhibitor project, biochemical, fluorescence, OMFP substrate, single point (AID 2235). As to conditions: purified PP1alpha, at 6.7 µM, hits give high values. On the technique in general: Counterscreens check selectivity or assay interference.
Chain of Serine/threonine-protein phosphatase PP1-alpha catalytic subunit (Homo sapiens) (P62136 whole entry, looked up): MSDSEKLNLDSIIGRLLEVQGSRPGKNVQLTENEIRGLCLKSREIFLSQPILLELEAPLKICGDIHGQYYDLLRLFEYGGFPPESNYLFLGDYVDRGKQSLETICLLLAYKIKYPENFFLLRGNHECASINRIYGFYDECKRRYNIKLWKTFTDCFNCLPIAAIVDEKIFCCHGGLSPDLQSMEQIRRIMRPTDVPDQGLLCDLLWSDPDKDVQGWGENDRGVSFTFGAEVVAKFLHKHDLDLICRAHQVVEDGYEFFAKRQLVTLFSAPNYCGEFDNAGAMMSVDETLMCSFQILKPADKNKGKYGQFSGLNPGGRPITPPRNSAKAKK
As to `O=C(N/N=C/C=C/c1ccco1)c1cccs1`, the inhibition was -2.08% (inactive).
In the case of `Cc1noc(C)c1S(=O)(=O)NCCc1ccc(S(N)(=O)=O)cc1` it was -1.43% (inactive); in that of `O=C(Nc1nnc(-c2ccccc2)o1)c1cc(-c2cccs2)nc2ccccc12`, 34.7% (active).
To `Cc1cccc(N(Cc2ccccc2)C(=O)c2ccccc2F)c1` belongs 0.11% (inactive); to `COC(=O)c1cc(NC(=O)C2C3C=CC(C3)C2C(=O)O)cc(C(=O)OC)c1` (configuration not stated), 2.03% (inactive); to `Cc1noc(/C=C/c2ccco2)c1S(=O)(=O)N1CCC(C(=O)Nc2ccc(Cl)cn2)CC1`, 0.73% (inactive).
On to `CCO/N=C(/C)c1c(O)cc(-c2ccccc2)n(-c2ccccc2)c1=O`, for which the inhibition was -2.6% (inactive).
In the case of `Cc1cccnc1NC(=O)c1cccc(S(=O)(=O)N2CCN(c3ccc(F)cc3)CC2)c1` it was -3.22% (inactive); in that of `COc1ccc(-c2nn(-c3ccccc3)cc2/C=C2/SC(=S)N(CCCC(=O)O)C2=O)c(C)c1`, 23.3% (active).
To `CCOc1ccc(C(O)Cn2c(=N)n(CCN3CCCCC3)c3ccccc32)cc1` (configuration not stated) belongs 0.66% (inactive); to `Cc1c(Cl)c([N+](=O)[O-])nn1CC(=O)NCC1CCCO1` (configuration not stated), -3.7% (inactive).
For `C=CCn1c(N)cc(=O)nc1SCC(=O)Nc1cccc2ccccc12`, the inhibition is 2.61% (inactive).
In the case of `OC(CNCCc1ccc(Cl)cc1Cl)COc1ccccc1` (configuration not stated) it was 10.6% (inactive); in that of `Cc1c(CC(=O)N2CCN(C(=O)C3COc4ccccc4O3)CC2)c(=O)oc2c(O)c(O)ccc12` (configuration not stated), 3.96% (inactive); in that of `COc1ccc(CNC(=O)C(c2ccc(O)cc2)N(Cc2ccco2)C(=O)c2snc(C(N)=O)c2N)cc1` (configuration not stated), 4.97% (inactive).
`CC(Sc1nnnn1C)C(=O)NC(=O)NC1CCCCC1` (configuration not stated): the inhibition is 10.8% (inactive).
In the case of `Oc1c(Cl)cc(Cl)c(Cl)c1Cc1c(O)c(Cl)cc(Cl)c1Cl` it was 21% (active); in that of `CCN(CC(=O)Nc1ccc(NC(C)=O)cc1)C(=O)CSC(=S)N1CCCC1`, -1.09% (inactive); in that of `COc1ccc(-c2cc(C(F)(F)F)n3nc(C(=O)N4CCOCC4)c(Cl)c3n2)cc1`, -1.63% (inactive).
To `O=C(CCCN1C(=O)/C(=C/c2cccs2)SC1=S)Nc1ccc(O)cc1` belongs -0.73% (inactive); to `CCCNC(=O)c1ccc(N2CCC3(CC2)CC(c2cccc(Br)c2)=NO3)c(NC(=O)c2ccco2)c1`, 15.6% (active); to `C#CCCCc1nc2ccccc2c(=O)n1N`, -2.85% (inactive).
`CC(C)CCSc1ncnc2c1oc1nc3c(cc12)COC(C)(C)C3`: the inhibition is -3.04% (inactive).
In the case of `O=C(C1=C(O)C(=O)N(Cc2ccccc2)C1c1cccnc1)c1ccco1` (configuration not stated) it was 0.59% (inactive); in that of `COc1ccc(NC(=O)c2cn(-c3ccccc3)nc2SC)cc1`, 0.29% (inactive); in that of `Cc1nc(/N=C(\N)NC(=O)NC2CCCCC2)nc2ccccc12`, 18.6% (active).
To `CC(NCc1ccccc1OC1CCCC1)c1ccccc1` (configuration not stated) belongs -3.47% (inactive).
To `CCOc1ccc(-c2n[nH]c(=S)n2/N=C/c2cc3c(cc2[N+](=O)[O-])OCO3)cc1` belongs 1.23% (inactive).
Turning to `NS(=O)(=O)c1ccc(CCNC(=O)COC(=O)COc2cccc(C(F)(F)F)c2)cc1`, the inhibition is -0.82% (inactive).
To `O=C1c2cccc(OCC(=O)N3N=C(c4cccs4)CC3c3ccc(F)cc3)c2CCN1Cc1ccccc1` (configuration not stated) belongs 21% (active); to `Cc1cccc2cc(CN(C(=O)c3cccs3)c3ccccc3)c(=O)[nH]c12`, 1.24% (inactive).
On to `COCCCNC(=O)C1CC(=O)N(CCc2ccccc2)C1` (configuration not stated), for which the inhibition is 0.11% (inactive).
To `CC1CCCCN1S(=O)(=O)c1ccc(S(=O)(=O)N(CC(=O)Nc2ccccc2)Cc2cccs2)cc1` (configuration not stated) belongs 3.05% (inactive); to `COc1cc(NC(=O)COC(=O)c2cnc(C)cn2)c(C)cc1[N+](=O)[O-]`, -3.47% (inactive); to `Cc1noc(/C=C/c2ccco2)c1S(=O)(=O)N1CCC(C(=O)N2CCc3ccccc32)CC1`, 15.4% (active).
Regarding `CC(=O)Nc1ccc(S(=O)(=O)NC(C)C(=O)OCC(=O)NC2CCCC2)cc1` (configuration not stated), the inhibition is -2.23% (inactive).
To `CC(=O)Nc1ccc(C(=O)Nc2nc(-c3cc(C)n(Cc4ccccc4)c3C)cs2)cc1` belongs 3.86% (inactive); to `O=S(=O)(NCCc1ccccn1)c1cc(Cl)cc(Cl)c1O`, -3.07% (inactive).
In the case of `O=C(CN1CCN(Cc2ccccc2)CC1)NC(c1ccccc1)c1ccccc1`, the inhibition was 10.6% (inactive).
To `COc1ccc(N2CCN(S(=O)(=O)c3ccc4c(c3)NC(=O)C(C)C(=O)N4)CC2)cc1` (configuration not stated) belongs -1.74% (inactive); to `CCOCCCNc1nc(-c2ccccc2)nc2ccccc12`, 3.36% (inactive).
To `C#CCOCCOCCOCCNc1nc(N2CCN(C(=O)CCCCCCCCCCNC(=O)[C@H]([C@@H](C)CC)n3cc(CCCCN=C(N)N)nn3)CC2)nc(N2CCN(C(=O)CCCCCCCCCCNC(=O)[C@H](CO)n3cc(CCCSC)nn3)CC2)n1` belongs 53.8% (active); to `CON(C)S(=O)(=O)c1ccc2c(c1)NC(=O)C1CCCN21` (configuration not stated), 5.21% (inactive).
To `CN1CCN(c2ccc(CNS(=O)(=O)c3cccc(F)c3)cc2)CC1` belongs -3.01% (inactive).
As to `COc1cccc(NC(=O)C/C(C)=N/NC(=O)C2CCCCC2)c1`, the inhibition was 4.45% (inactive).
To `Cc1ccc2nc(SCC(=O)Nc3cccc4ccccc34)nc(=O)n2c1` belongs -4.71% (inactive); to `COCC(C)NC(=O)COc1nncc2ccccc12` (configuration not stated), -1.71% (inactive); to `COc1ccccc1/C=N\Nc1cc(C)nc(-n2nc(C)cc2C)n1`, 30.7% (active).
In the case of `O=C(NCC(c1ccco1)N1CCc2ccccc2C1)c1ccccc1Cl` (configuration not stated) it was -5.84% (inactive).
To `C=CCNC(=O)CC12CC3CC(C1)CC(CC(=O)NCC=C)(C3)C2` belongs -3.18% (inactive); to `COc1ccc(/C=C/C(=O)OCC(=O)NCc2cccs2)cc1OC`, -2.5% (inactive); to `O=C1C2N=NN(CC(=O)N3N=C(c4cccc5ccccc45)CC3c3ccccc3)C2C(=O)N1c1ccccc1` (configuration not stated), 30.5% (active).
On to `COc1ccc(CCN2C(=O)c3[nH]nc(-c4ccccc4O)c3C2c2ccc(C)cc2)cc1OC` (configuration not stated), for which the inhibition is 6.53% (inactive).
As for `Cc1cc(N/N=C\c2ccc(Br)cc2)nc(-n2nc(C)cc2C)n1`, the inhibition is 21.7% (active).
In the case of `COC(=O)Nc1ccc(S(=O)(=O)Nc2cc(OC)nc(OC)n2)cc1` it was 0.14% (inactive); in that of `O=[N+]([O-])c1ccccc1/C=N/n1c(COc2ccccc2)n[nH]c1=S`, 19.8% (active).
As for `Cc1ccccc1/[N+]([O-])=C/c1ccncc1`, the inhibition is -3.82% (inactive).
